HT1080 IDH1KD tx = qHTS for induction of synthetic lethality in tumor cells producing 2HG: qHTS for the HT-1080-IDH1KD cell line. actives 2% (n = 360,000). Potency, µM (doses to about 46.1 µM), hits mostly cytotoxic. AID 686971, 2013. HT-1080 IDH1 knockdown viability, ATP luminescence, 48 h
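CellTiter-Glo luminescence after 48 h compound exposure at 37 degrees C of IDH1-knockdown HT-1080 cells in 5% FBS RPMI. %Activity scaled between DMSO wells and cell-free media wells, with curves fitted and assigned curve classes.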
DT40 TDP1 CPT = qHTS for Inhibitors of human tyrosyl-DNA phosphodiesterase 1 (TDP1): qHTS in cells in presence of CPT; chicken DT40 Tdp1-/-;hTDP1 cells + 20 nM CPT, ATP luminescence, 48 h; Potency, µM (titrated, usually from 46.2 µM), hits mostly inhibitors; actives 12% (n = 420,000); AID 686979, 2013; note: nearly all actives have a fitted effect of over 55% in size
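Cell growth measured by CellTiter-Glo luminescence after a minimum 48 h, 37 C compound exposure with 20 nM CPT in Tdp1-knockout DT40 cells stably expressing hTDP1, seeded 400/well; qHTS titration format.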
HT1080-NT tox = qHTS for induction of synthetic lethality in tumor cells producing 2HG: qHTS for the HT-1080-NT fibrosarcoma cell line | Potency, µM (series often up to 46.1 µM), most hits filed as cytotoxic | HT-1080-NT fibrosarcoma viability, CellTiter-Glo ATP luminescence, 48 h | actives 1.6% (n = 360,000);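 note: NT is the 2HG producing partner of a matched IDH1 knockdown line; nearly all actives have a fitted effect of over 55% in size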
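HT-1080-NT fibrosarcoma cells (2HG-overproducing), 750 cells/well in RPMI with 5% FBS, dosed after 2 h and incubated 48 h at 37C. CellTiter-Glo luminescence normalized to DMSO and no-cell wells; concentration-response curves fitted and classed.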
ALOX12 inh = Primary qHTS assay for inhibitors of human arachidonate 12S-lipoxygenase (ALOX12): Round 2; actives 1.1% (n = 580,000); Potency, µM (highest dose often 108 µM), hits mostly inhibitors; purified 12hLO, xylenol orange hydroperoxide absorbance
Target sequence (P18054 whole entry, looked up): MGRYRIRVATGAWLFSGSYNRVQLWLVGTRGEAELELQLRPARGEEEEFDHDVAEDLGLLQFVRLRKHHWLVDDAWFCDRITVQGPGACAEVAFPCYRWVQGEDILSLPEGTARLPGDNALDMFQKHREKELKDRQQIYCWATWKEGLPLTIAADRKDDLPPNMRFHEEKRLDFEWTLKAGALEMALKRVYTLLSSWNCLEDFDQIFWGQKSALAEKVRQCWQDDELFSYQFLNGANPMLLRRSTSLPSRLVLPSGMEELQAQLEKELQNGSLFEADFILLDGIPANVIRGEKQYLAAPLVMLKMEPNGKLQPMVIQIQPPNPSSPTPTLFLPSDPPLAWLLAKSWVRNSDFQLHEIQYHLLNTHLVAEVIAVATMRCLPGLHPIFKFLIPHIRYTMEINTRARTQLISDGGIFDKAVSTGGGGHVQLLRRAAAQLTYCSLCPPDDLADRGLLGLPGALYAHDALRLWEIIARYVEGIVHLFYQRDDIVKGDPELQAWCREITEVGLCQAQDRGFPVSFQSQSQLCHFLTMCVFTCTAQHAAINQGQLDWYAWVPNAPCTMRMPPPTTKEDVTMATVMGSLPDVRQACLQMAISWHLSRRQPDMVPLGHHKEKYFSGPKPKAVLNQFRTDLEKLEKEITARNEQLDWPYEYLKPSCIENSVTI
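Hydroperoxide product was detected by ferrous iron/xylenol orange as the 573 to 405 nm absorbance ratio. Arachidonic acid at 40 uM (final) was turned over for 30 min at room temperature by 150 nM human 12hLO, pH 7.0 Hepes buffer, after 15 min compound preincubation.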
TDP1 cell noCPT = qHTS for Inhibitors of human tyrosyl-DNA phosphodiesterase 1 (TDP1): qHTS in cells in absence of CPT; DT40 Tdp1-/- hTDP1 cells, no CPT, ATP luminescence, 48 h; Potency, µM (top dose mostly 46.2 µM), hits mostly inhibitors; actives 15% (n = 420,000); note: nearly all actives have a fitted effect of over 55% in size
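Seeded 400 DT40-hTDP1 cells/well (vehicle DMSO, no 20 nM CPT); pinned compounds; ≥48 hr at 37 °C; CellTiter-Glo luminescence as viability measure.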
IL-1B inflam inh = qHTS for Inhibitors of Inflammasome Signaling: IL-1-beta AlphaLISA Primary Screen | activity change, % at 57.5 µM | THP-1 LPS/ATP IL-1B secretion, AlphaLISA, 16 h; active compounds read low | actives 4.7% (n = 360,000); in the data active = activity change below about -50%; inconclusive = mostly about -30% to -49%
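THP-1 cells pretreated 1 hr with compounds (up to 57.5 uM final), then stimulated with LPS (250 ng/mL final) plus ATP (1.25 mM final); secreted IL-1B measured by AlphaLISA after 16 hr, decreased signal indicating inhibition.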
Of the large screens only hits and unclear results are named; the others gave an inactive call. The sample as a whole holds a higher share of hits than the screen did. Unless noted, calls come from the whole dose curve; as a rule, active = well fitted curve in the direction sought with a large enough effect; inconclusive = small, poorly fitted or top-dose-only effect, or another doubt; inactive = no such curve, though single readings can be large; an effect the other way counts as inactive or inconclusive.

Cc1oc(-c2cccc(Cl)c2)nc1CN1CCN(C(=O)c2ccco2)CC1	ALOX12 inh 35.5µM (no result: HT1080 IDH1KD tx, DT40 TDP1 CPT, HT1080-NT tox, TDP1 cell noCPT, IL-1B inflam inh)
N#Cc1c(SCCN2CCOCC2)nc(N2CCCCC2)c2c1CCCC2	ALOX12 inh 0.79µM (no result: HT1080 IDH1KD tx, DT40 TDP1 CPT, HT1080-NT tox, TDP1 cell noCPT, IL-1B inflam inh)
COc1ccc(C(=O)n2nnc3ccccc32)cc1OC	DT40 TDP1 CPT inconclusive
COc1ccc(C2CC(c3ccccc3)=NN2S(=O)(=O)c2ccc(C)cc2)c(OC)c1 (stereo unspecified)	DT40 TDP1 CPT 8.2µM, TDP1 cell noCPT 7.3µM
CN1C(=O)c2cccn2CC1CNC(=O)C1CCCC1 (stereo unspecified)	none (no result: HT1080 IDH1KD tx, DT40 TDP1 CPT, HT1080-NT tox, TDP1 cell noCPT, IL-1B inflam inh)
O=C(Nc1nc(-c2ccc(S(=O)(=O)N3CCOCC3)cc2)cs1)c1ccccc1	DT40 TDP1 CPT inconclusive, HT1080-NT tox inconclusive, TDP1 cell noCPT 12µM, IL-1B inflam inh inconclusive
COc1ccc(-c2nc(COC(=O)C3(O)CCCCC3)cs2)cc1	none (no result: HT1080 IDH1KD tx, DT40 TDP1 CPT, HT1080-NT tox, TDP1 cell noCPT, IL-1B inflam inh)
CC(C)(C)c1ccc(C(=O)Nc2ccc(C(=O)OCc3cc(=O)n4ccsc4n3)cc2)cc1	DT40 TDP1 CPT 21µM, TDP1 cell noCPT 21µM (no result: HT1080 IDH1KD tx, HT1080-NT tox, IL-1B inflam inh)
COCCn1c(CN2CCC(C(N)=O)CC2)nc2c1c(=O)n(C)c(=O)n2C	none (no result: HT1080 IDH1KD tx, DT40 TDP1 CPT, HT1080-NT tox, TDP1 cell noCPT, IL-1B inflam inh)
COc1cc(C(=O)Oc2ccc3ccc(O)cc3c2)cc(OC)c1OC	ALOX12 inh inconclusive, TDP1 cell noCPT inconclusive
Clc1ccc(CSc2nncn2-c2ccc3c(c2)OCCO3)cc1	HT1080 IDH1KD tx 5.2µM, DT40 TDP1 CPT 2.6µM, HT1080-NT tox 16µM, TDP1 cell noCPT 5.8µM (no result: IL-1B inflam inh)
COC(=O)CCNCCSc1nnc(-c2ccco2)n1Cc1ccccc1	DT40 TDP1 CPT 12µM, TDP1 cell noCPT 8.2µM
CC(C)OCCCNc1ncnc2c1[nH]c1ccccc12	HT1080 IDH1KD tx inconclusive, DT40 TDP1 CPT 8.9µM, HT1080-NT tox inconclusive, TDP1 cell noCPT 14µM, IL-1B inflam inh -93
CN(C(=O)c1ccco1)c1nc(-c2ccc(Cl)cc2)cs1	DT40 TDP1 CPT inconclusive, TDP1 cell noCPT inconclusive, IL-1B inflam inh inconclusive
O=C(NCc1noc(Cc2cccs2)n1)C1NCCc2[nH]cnc21 (stereo unspecified)	none (no result: HT1080 IDH1KD tx, DT40 TDP1 CPT, HT1080-NT tox, TDP1 cell noCPT, IL-1B inflam inh)
Cc1ccc(CN2CCc3nc(C(C)C)nc(-c4ccc(O)cc4)c3CC2)cc1	ALOX12 inh 44.7µM (no result: HT1080 IDH1KD tx, DT40 TDP1 CPT, HT1080-NT tox, TDP1 cell noCPT, IL-1B inflam inh)
O=c1[nH]c2ccc(-c3csc(NC4CCCC4)n3)cc2o1	ALOX12 inh 6.3µM (no result: HT1080 IDH1KD tx, DT40 TDP1 CPT, HT1080-NT tox, TDP1 cell noCPT, IL-1B inflam inh)
CC(/C=N/NC(=O)Cc1cccs1)=C\c1ccccc1	DT40 TDP1 CPT inconclusive
CCOC(=O)C1=c2s/c(=C\c3cccnc3)c(=O)n2C(N)=C(C(=O)OC)C1c1cccnc1 (stereo unspecified)	DT40 TDP1 CPT 23µM, TDP1 cell noCPT 15µM
O=C(NCC#Cc1ccccc1)C1CCCN(C(=O)C2CC2)C1 (stereo unspecified)	none (no result: HT1080 IDH1KD tx, DT40 TDP1 CPT, HT1080-NT tox, TDP1 cell noCPT, IL-1B inflam inh)
C[C@@H]1CN([C@@H](C)CO)S(=O)(=O)c2ccc(-c3ccc(C#N)cc3)cc2O[C@@H]1CN(C)Cc1ccccn1	DT40 TDP1 CPT inconclusive, TDP1 cell noCPT 13µM
O=C(c1cccnc1)N(Cc1ccccc1)Cc1cc2ccccc2[nH]c1=O	none (no result: HT1080 IDH1KD tx, DT40 TDP1 CPT, HT1080-NT tox, TDP1 cell noCPT, IL-1B inflam inh)
CN(C)S(=O)(=O)c1ccc(NC(=O)/C=C/c2ccccc2Cl)cc1	DT40 TDP1 CPT inconclusive, TDP1 cell noCPT 23µM
COc1ccc(N(C(=O)CCl)C(C(=O)NCCc2ccccc2)c2cccs2)cc1 (stereo unspecified)	HT1080 IDH1KD tx 1.64µM, DT40 TDP1 CPT 4.61µM, HT1080-NT tox 2.06µM, TDP1 cell noCPT 4.11µM, IL-1B inflam inh -108.0
CCCNC(=O)CN(C)Cc1nc2ccccc2o1	none (no result: HT1080 IDH1KD tx, DT40 TDP1 CPT, HT1080-NT tox, TDP1 cell noCPT, IL-1B inflam inh)
CCOc1ccc(-n2nc3ccc(NC(=O)c4ccc5c(c4)OCCO5)cc3n2)cc1	DT40 TDP1 CPT 3.3µM, ALOX12 inh inconclusive, TDP1 cell noCPT 5.8µM
Cn1cnc2c1c(=O)n(CC(=O)NCC1(c3ccccc3)CCCC1)c(=O)n2C	none (no result: HT1080 IDH1KD tx, DT40 TDP1 CPT, HT1080-NT tox, TDP1 cell noCPT, IL-1B inflam inh)
C[n+]1c(/C=C/c2ccc(O)cc2)ccc2ccccc21	DT40 TDP1 CPT inconclusive, ALOX12 inh 35µM, TDP1 cell noCPT 18µM, IL-1B inflam inh inconclusive
CCCCCCCN1CCN=C1Nc1ccccc1	DT40 TDP1 CPT 23µM, TDP1 cell noCPT 26µM, IL-1B inflam inh inconclusive
Nc1nnnn1NCc1ccccc1OCc1ccc(F)cc1	none (no result: HT1080 IDH1KD tx, DT40 TDP1 CPT, HT1080-NT tox, TDP1 cell noCPT, IL-1B inflam inh)
COc1ccc(N=C2SC(CC(=O)Nc3ccccc3)C(=O)N2CCc2ccccn2)cc1 (stereo unspecified)	DT40 TDP1 CPT inconclusive, TDP1 cell noCPT inconclusive
CC(=O)c1ccc(OCCCC(=O)Nc2nnc(C3CC3)s2)cc1	none

Screens as filed in PubChem BioAssay.
